Mot1-301 SUMO: blocks SUMOylation pathway, rescuing yeast Mot1-301 growth; S. cerevisiae Mot1-301 growth rescue, ATP luminescence, 38.5C; percent above DMSO median, 100 means doubled; growth rescue, % at 18.8 µM; 1% of 320,000 active; AID 2716;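 active = every valid replicate shows activation above 250% relative to neutral control wells; inactive = the rest, any valid replicate at or below 250%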
PfHsp90 yeast 2: inhibits growth of yeast expressing Plasmodium falciparum Hsp90 | 0.32% of 310,000 active | S. cerevisiae expressing PfHsp90, BacTiter-Glo ATP, 48 h; yeast lacking PDR1 and PDR3 efflux regulators | AID 504621 | inhibition, % at 9.4 µM;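 active = every replicate shows inhibition above about 80%, whatever the replicate mean, limit read from the data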
TIM10 inh: growth inhibitors of TIM10 yeast strain; inhibition, % at 10 µM; S. cerevisiae TIM10 strain growth, BacTiter-Glo luminescence, 24 h; 1.4% of 330,000 active;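 active = inhibition of 40% or more at the single tested concentration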;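 note: wild-type TIM10 isogenic control strain grown at permissive 25 °C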
tim23-1 inh: growth inhibitors of tim23-1 mutant yeast. S. cerevisiae tim23-1 growth, BacTiter-Glo luminescence, 24 h. inhibition, % at 20 µM. 1.3% of 330,000 active. AID 463212;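 active = growth inhibition of the mutant yeast at or above 50%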;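 note: temperature-sensitive mutant grown at 25 °C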
tim10-1 inh: inhibits growth of tim10-1 mutant yeast; inhibition, % at 20 µM; S. cerevisiae tim10-1 ts strain growth, BacTiter-Glo, 24 h; 2.2% of 330,000 active;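 active = inhibition of at least 40%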;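 note: mutant grown at 25 °C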
tim10-1 conf: tim10-1 yeast growth inhibition, confirmed. S. cerevisiae tim10-1 ts strain growth, BacTiter-Glo, 24 h. 56% of 7,400 active. AID 463213. shares compounds with tim10-1 inh. inhibition, % at 20 µM;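 active = inhibition of yeast growth at or above a set limit in either of two repeat tests at 20 µM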;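 note: tim10-1 mutant grown at permissive 25 °C to find synthetic lethal compounds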
TIM10 conf: confirmation of TIM10 yeast growth inhibitors; shares compounds with TIM10 inh; S. cerevisiae tim10 strain growth, BacTiter-Glo luminescence, 24 h; inhibition, % at 10 µM; 63% of 4,600 active; AID 463215;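 active = inhibition of yeast growth at or above a set limit in either of two replicates at 10 µM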; note: this counterscreen used the strain with wild-type TIM10
Hits are given with their value; - = inactive; . = not tested or not shown. The list is not random: actives were taken first. Their share in the collection is about 4.4%.

SMILES	Mot1-301 SUMO	PfHsp90 yeast 2	TIM10 inh	tim23-1 inh	tim10-1 inh	tim10-1 conf	TIM10 conf
NC(=S)N/N=C/c1ccccc1O	-	-	-	-	-	.	.
O=C(Cn1c2ccc(F)cc2c2nc3n(c(=O)c21)CCS3)Nc1ccccc1C(F)(F)F	-	-	-	-	-	.	.
CCCC1(C(=O)OC)NC(c2ccc(OC)c(OC)c2)C2C(=O)N(c3cccc(C(C)=O)c3)C(=O)C21 (centres undefined)	-	-	-	-	-	.	.
CC(NC(=O)c1ccco1)C(=O)NC(C)c1cc(F)c(Cl)cc1Cl (centres undefined)	-	-	-	-	-	.	.
COC(=O)c1cccnc1-n1c(=O)c2cccnc2n(Cc2cccc([N+](=O)[O-])c2)c1=O	-	-	-	-	-	.	.
COc1ccc2[nH]c3c(c2c1)CCN1C(=O)C(CC(=O)NCc2ccco2)C[C@H](C(=O)N2CCCCC2)[C@@]31CCc1ccccc1 (some centres undefined)	.	-	-	-	-	.	.
CSc1cccc(NC(=S)N(CCN(C)C)C(C)c2ccccn2)c1 (centres undefined)	-	-	-	-	-	.	.
COc1ccc2c(C)nc(Nc3nc(C)c(C)c(=O)[nH]3)nc2c1	-	-	66	-	71	61	50
CC(C(=O)NCCCc1ccccc1)n1cccc1C(=O)c1ccccc1 (centres undefined)	-	-	-	-	-	.	.
S=C(NCc1cccs1)Nc1cccc(Cl)c1	-	.	47.4	-	45.3	33.5	43.2
O=C1OC(c2ccccc2)=N/C1=C/c1cccc(OC(=O)c2cccs2)c1	-	-	51	-	48	-	-
CC(C)(C)c1ccc(OCCC(=O)Nc2cccc(S(=O)(=O)NC3=NCCCCC3)c2)cc1	.	.	-	-	-	.	.
Cc1cccc(NC(=S)NNC(=O)c2csc3c2CCCC3)c1	-	-	43	-	45	45	-
CCCNC(=O)c1ccc(N2CC3CC(C2)c2cccc(=O)n2C3)c(NC(=O)Nc2ccc(CC)cc2)c1 (centres undefined)	-	-	-	-	-	.	.
N#C/C(=C\c1ccc(OCC(N)=O)cc1)C(=O)NC1CC1	-	-	-	-	-	.	.
COc1ccc(-c2cn[nH]c2-c2ccc(OCc3ccc([N+](=O)[O-])cc3)cc2O)cc1	-	-	42	-	47	-	-
COc1ccccc1NC(=S)NNC(=O)c1nn(C)cc1Cl	-	-	-	-	-	.	.
CCOc1ccc(N(C)Cc2cc(=O)oc3ccc(OCC)cc23)cc1	-	-	-	-	-	.	.
CN(C)CCCN(C(=O)c1ccc2ccccc2c1)c1nc2cc3c(cc2s1)OCO3	-	-	46	-	50	43	35
O=S(=O)(c1ccc2[nH]c3c(c2c1)CCCC3)N1CCCCC1	-	-	41	-	40	-	34
O=[N+]([O-])c1ccc(S(=O)(=O)c2cccc(C(F)(F)F)c2)nc1	-	81	75	-	75	74	66
Cc1ccc(OCC(=O)NNC(=O)C(C)Sc2ncnc3sc(C)c(C)c23)cc1 (centres undefined)	-	-	54.8	-	42.0	41.8	-
CC(C)C(NS(=O)(=O)c1cccc(C(F)(F)F)c1)C(=O)NCc1cccs1 (centres undefined)	-	-	-	-	-	.	.
Cc1cc(C)cc(NC(=O)c2ccc([N+](=O)[O-])o2)c1	.	-	82.7	-	49.2	34.5	81.8
CN1CCN(/N=C/c2c3ccccc3c(Cl)c3ccccc23)CC1	-	.	47	-	47	52	46
SMILES	Mot1-301 SUMO	PfHsp90 yeast 2	TIM10 inh	tim23-1 inh	tim10-1 inh	tim10-1 conf	TIM10 conf
COc1cc(C)c(NC(=S)Nc2ccc(Cl)c(Cl)c2)cc1OC	-	-	-	-	45	-	.
COc1cc(Cl)c(C)cc1NC(=O)CSc1nc2ccccc2o1	-	-	-	-	-	.	.
CCCCN(C(=O)CCN1C(=O)C2CC=CCC2C1=O)c1c(N)n(CCCC)c(=O)[nH]c1=O (centres undefined)	.	-	.	.	.	.	.
c1cc(C2CCCCC2)ccc1Oc1nc(N2CCOCC2)nc(N2CCOCC2)n1	-	-	52	-	44	-	33
Oc1ccc(C(=S)N2CCN(c3cccc(Cl)c3)CC2)cc1	-	-	54	-	41	53	48
Cc1cc(C(=O)OCC(=O)Nc2ccccc2C#N)c(C)o1	.	-	-	-	-	.	.
CN(C)C(=O)c1ccc(NC(=O)COC(=O)Cn2cc(C(F)(F)F)ccc2=O)cc1	-	-	-	-	-	.	.
CCCc1cc(NCC2CCCO2)n2c(nc3ccccc32)c1C#N (centres undefined)	.	-	41	-	41	37	-
CC1Cc2cc(S(=O)(=O)N3CCC(C(=O)N(C)Cc4ccco4)CC3)ccc2N1C(=O)C1CCC1 (centres undefined)	-	-	-	-	-	.	.
O=C(Cn1c(=O)[nH]c2ccccc2c1=O)Nc1ccc2c(c1)OCO2	-	-	-	-	-	.	.
COc1ccc(/C=N/NC(=O)c2ccoc2C)cc1COc1c(C)cccc1C	-	-	42	-	41	30	-
C=CCc1ccc(OCC(O)CO)c(OC)c1 (centres undefined)	-	-	-	-	-	.	.
CCN(c1ccccc1)S(=O)(=O)c1ccc(C(=O)N(CCCN(C)C)c2nc3cc4c(cc3s2)OCO4)cc1	-	-	52	-	64	60	46
Cc1c(-c2ccccc2)sc(Br)c1C(=O)N1CCOCC1	-	-	-	-	48	-	.
CCOP(=O)(OCC)C(Nc1ccccn1)c1ccc(F)cc1 (centres undefined)	-	-	-	-	-	.	.
CCCn1c(NC(=O)c2ccccc2)nc2ccccc21	-	-	-	-	-	.	.
CSc1ccc(CN2CCCC(N3CCN(c4ccccc4)CC3)C2)cc1 (centres undefined)	-	-	-	-	-	.	.
COC(=O)C1=C(C)N(c2ccc(Cl)cc2)/C(=C/c2ccc(O)cc2)C1=O	-	-	-	-	-	.	.
CC(=O)c1c(C)[nH]c(C(=O)Nc2ccc(Cl)cc2)c1C	-	-	-	-	-	.	.
COc1ccc(C(=O)/C=C\c2ccc(NC(=O)c3cccs3)cc2)cc1	-	-	48	-	43	31	40
O=C1C=CC(=O)N1CCNc1ncc(C(F)(F)F)cc1Cl	.	101.2	88.2	-	92.0	94.3	97.8
Cc1cc(C)c2c(c1)CC(C)(C)CC2=O	.	-	.	.	.	.	.
O=C(O)c1[nH]c2ccc([N+](=O)[O-])cc2c1-c1ccccc1	-	-	-	-	-	.	.
Cc1cc(-c2[nH]nc3c2C(c2ccsc2)C(C#N)=C(N)O3)c(C)s1 (centres undefined)	-	-	-	-	46.8	44.3	.
COC(=O)c1c(NC(NC(=O)C(C)(C)C)C(Cl)(Cl)Cl)sc2c1CCC2 (centres undefined)	-	-	-	-	-	.	.
Cc1cc(N2CCC(C(=O)Nc3ccc(F)cc3)CC2)nc(-c2ccccc2)n1	-	-	43	-	49	-	-
Cc1onc(-c2ccccc2)c1C(=O)O/N=C(\N)c1ccc([N+](=O)[O-])o1	-	-	51	-	50	-	48

Screening results: PubChem BioAssay, several laboratories
